From PubChem BioAssay (EPA / NIEHS) come the findings set out here.

Molecules are shown by their SMILES. Where “and” joins values, the source holds several entries; their conditions need not be identical. Equal values may be shown once. Where a structure was tested more than once in an assay, its records may differ in their call. Calls of active or inactive are those of the source. Rule for the calls: active = hit-call score of the fitted dose curve at least 0.9, where 1 is the maximum; inactive = score below 0.9.

A short description of experiment [1]: ATG_NFI_CIS: Attagene CIS-FACTORIAL HepG2 Assay for human Nuclear Factor I (NFI) (AID 2282989). The following applies: HepG2 cis-regulatory reporter, NFI response element transcription; actives raise or lower the signal. The gist of the method: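 Reporter transcription driven by endogenous transcription factors in HepG2 cells; 24 h treatment. Quantitation by labelled RT-PCR fragments on capillary electrophoresis, gain- or loss-of-signal relative to DMSO.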

Experiment [2] deals with Myc proto-oncogene protein (Homo sapiens) (UniProt P01106). Nature of the experiment: ATG_Myc_CIS: Attagene CIS-FACTORIAL HepG2 Assay for human Myelocytomatosis (Myc) Proto-Oncogene Transcription Factor (AID 2282990). The following applies: HepG2, Attagene cis-reporter transcription factor activity; actives raise or lower the signal. The gist of the method: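 Cells of the HepG2 human liver line bear multiple cis-driven reporter transcription units. Reporter mRNA after 24 h exposure is reverse-transcribed, amplified, labelled and resolved by capillary electrophoresis, with gain- or loss-of-signal fitting relative to DMSO.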
Sequence of Myc proto-oncogene protein (Homo sapiens) (P01106 whole entry, looked up): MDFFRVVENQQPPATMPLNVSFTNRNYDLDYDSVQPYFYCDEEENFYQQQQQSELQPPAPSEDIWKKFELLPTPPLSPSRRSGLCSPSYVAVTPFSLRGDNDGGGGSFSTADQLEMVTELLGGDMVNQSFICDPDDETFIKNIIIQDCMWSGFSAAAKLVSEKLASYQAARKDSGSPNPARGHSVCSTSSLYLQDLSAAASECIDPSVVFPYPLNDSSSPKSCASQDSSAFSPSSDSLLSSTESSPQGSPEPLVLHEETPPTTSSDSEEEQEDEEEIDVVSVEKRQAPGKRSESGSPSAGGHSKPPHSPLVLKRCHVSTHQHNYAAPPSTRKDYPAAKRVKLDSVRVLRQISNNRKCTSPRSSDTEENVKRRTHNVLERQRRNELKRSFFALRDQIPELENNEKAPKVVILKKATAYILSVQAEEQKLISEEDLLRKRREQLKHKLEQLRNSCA

The nature of experiment [3]: ATG_NF_kB_CIS: Attagene CIS-FACTORIAL HepG2 Assay for human Nuclear Factor Kappa B (NF-kB) (AID 2282991). The following applies: HepG2 Attagene cis-factorial NF-kB reporter mRNA; actives raise or lower the signal. In short, it runs like this: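 Readout is reporter transcript level, gain or loss versus DMSO, measured 24 h post-dose via RT-PCR, fluorescent labelling and capillary electrophoresis. Human HepG2 liver cells carried transiently transfected CIS reporter constructs reflecting endogenous factors.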

The nature of experiment [4]: ATG_NRF2_ARE_CIS: Attagene CIS-FACTORIAL HepG2 Assay for human Nuclear Factor Erythroid 2 Related Factor 2 (NFR2) response to Antioxidant Response Elements (ARE) (AID 2282992). Particulars: HepG2 Attagene ARE/NRF2 reporter, transcription factor activity; actives raise or lower the signal. The gist of the method:
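HepG2 cells transiently transfected with multiplexed cis-element reporter constructs, 24 h after chemical dosing; reporter mRNA quantified by RT-PCR, fluorescent primer extension, HpaI digestion and capillary electrophoresis. Bidirectional fit relative to DMSO.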

The nature of experiment [5]: ATG_Oct_MLP_CIS: Attagene CIS-FACTORIAL HepG2 Assay for human Octamer-Binding Transcription Factor (Oct) (AID 2282993). Particulars: HepG2 Attagene cis-factorial Oct reporter, mRNA; actives raise or lower the signal. The gist of the method: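 Transfected HepG2 cells, 24 h treatment. Reporter mRNA quantified by RT-PCR–capillary electrophoresis; bidirectional fitting against DMSO.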

For experiment [6], the target named is Cellular tumor antigen p53 (Homo sapiens) (UniProt P04637). Nature of the experiment: ATG_p53_CIS: Attagene CIS-FACTORIAL HepG2 Assay for human p53 Transcription Factor (AID 2282994). The following applies: HepG2 p53 cis-element reporter, Attagene mRNA; actives raise or lower the signal. The gist of the method:
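HepG2 cells transiently transfected with cis-regulated multiple reporter transcription units, dosed 24 h. Reporter mRNA measured by RT-PCR, 6-FAM primer extension, HpaI digestion and capillary electrophoresis; bidirectional fit relative to DMSO.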

A short description of experiment [7]: BSK_3C_TissueFactor: BioMAP Diversity Plus: 3C Assay for Tissue Factor Biomarker Activity (AID 2282997). Particulars: BioMAP 3C HUVEC, tissue factor biomarker readout; actives raise or lower the signal. In short, it runs like this: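 Primary human umbilical vein endothelial cells in the 3C system were exposed to test chemical for 24 h, then Tissue Factor measured by ELISA. Activity was fitted bidirectionally against DMSO as negative control and baseline.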

Experiment [8] can be described thus: BSK_3C_uPAR: BioMAP Diversity Plus: 3C Assay for Urokinase-type plasminogen activator receptor (uPAR) Biomarker Activity (AID 2282998). The following applies: BioMAP 3C HUVEC, uPAR biomarker ELISA; actives raise or lower the signal. The gist of the method:
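Readout: ELISA for surface uPAR. System: human umbilical vein endothelial primary cells, 24 h after chemical exposure. Analysis: bidirectional fit, DMSO baseline.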
A general note: ELISA stands for enzyme-linked immunosorbent assay.

Experiment [9] is described as follows: BSK_3C_VCAM1: BioMAP Diversity Plus: 3C Assay for Vascular cell adhesion molecule 1 (VCAM1) Biomarker Activity (AID 2282999). Particulars: BioMAP 3C HUVEC, VCAM1 ELISA, cytokine-stimulated; actives raise or lower the signal. The gist of the method: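 Endothelial cells from human umbilical vein are treated with test chemical. At 24 h, VCAM-1 is measured by ELISA, and responses in either direction are fitted relative to DMSO.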

Experiment [10] is described as follows: BSK_4H_Eotaxin3: BioMAP Diversity Plus: 4H Assay for Eotaxin 3 Biomarker Activity (AID 2283000).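 For outcome: CCL26 protein level quantified by ELISA in parallel with SRB cytotoxicity check.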 The following applies: primary human endothelial cells (HUVEC); actives raise or lower the signal. The gist of the method:
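HUVEC, 24 h post-dose, ELISA for Eotaxin-3/CCL26. Gain or loss of signal fitted bidirectionally vs DMSO baseline.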

Sequence of Cellular tumor antigen p53 (Homo sapiens) (P04637 whole entry, looked up): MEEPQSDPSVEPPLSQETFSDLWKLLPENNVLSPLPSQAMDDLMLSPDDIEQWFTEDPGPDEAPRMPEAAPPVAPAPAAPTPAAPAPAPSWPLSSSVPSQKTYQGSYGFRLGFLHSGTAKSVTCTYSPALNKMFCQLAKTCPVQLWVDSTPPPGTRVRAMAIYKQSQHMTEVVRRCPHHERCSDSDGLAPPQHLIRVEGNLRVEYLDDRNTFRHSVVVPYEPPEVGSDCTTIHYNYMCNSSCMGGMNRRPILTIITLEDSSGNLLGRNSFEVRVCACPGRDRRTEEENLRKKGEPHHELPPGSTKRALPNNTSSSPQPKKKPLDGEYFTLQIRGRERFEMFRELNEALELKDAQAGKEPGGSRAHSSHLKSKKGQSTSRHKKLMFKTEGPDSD

For orientation: AC50 means the concentration at which the activity in the assay is half-maximal. Take `CCc1ccc(O)c(C(C)(C)C)c1`: the compound was called inactive in experiment [1], in experiment [3], in [5] and in experiment [6]. For the same compound, the concentration at half-maximal activity (AC50) in experiment [2] is 33.4 µM (active); in experiment [4], 27.7 µM (active); in experiment [7], 32.2 µM (active); in experiment [8], 39.3 µM (active); in [9], 34.6 µM (active); in experiment [10], 39 µM (active).
With `FC(F)C(F)(F)COCC1CO1` (configuration not stated), the compound was classed as inactive in experiment [1], in experiment [2], in [3], in experiment [4], in [5] and in experiment [6]. In addition, the result in experiment [7], in experiment [8], in [9] and in [10] was inactive.
Consider `CCN(CC)C(=S)SSC(=S)N(CC)CC`, for which the AC50 is 158 µM (active) in experiment [1]; 83.7 µM (active) in experiment [2]; 27.6 µM (active) in experiment [3]; 184 µM (active) in [4]; 144 µM (active) in [5]; 137 µM (active) in experiment [6]. Also, the AC50 is 20 µM (active) in experiment [7], 20.6 µM (active) in experiment [8], 28.9 µM (active) in experiment [9] and 32.3 µM (active) in experiment [10].
With `OC(CCl)CCl`, the result in experiment [1], in experiment [2], in experiment [3], in [4], in experiment [5] and in experiment [6] was inactive. For the same compound, the outcome in experiment [7], in experiment [8], in [9] and in experiment [10] was inactive.
For the compound `c1ccc2cc3ccccc3cc2c1`, the compound was called inactive in [1], in [2], in [3], in experiment [4], in [5] and in experiment [6]. Further, the outcome in [8], in experiment [9] and in [10] was inactive. Also, the AC50 in experiment [7] was 2.03 µM (active).
Turning to `FC(F)=C(F)C(F)(F)C(F)(F)C(F)(F)C(F)(F)C(F)(F)C(F)(F)F`, the compound was classed as inactive in experiment [1], in [2], in experiment [3], in [4], in [5] and in experiment [6]. The outcome in [7], in experiment [8], in [9] and in experiment [10] was inactive. The half-maximal activity concentration (AC50) in experiment [4] was 86.6 µM (active); in experiment [5], 267 µM (active).
Turning to `OC(Cn1cncn1)(Cn1cncn1)c1ccc(F)cc1F`, the result in experiment [1], in [2], in experiment [3], in [4], in [5] and in [6] was inactive. Further, the outcome in experiment [7], in [8], in experiment [9] and in [10] was inactive.
With `Cn1c(=O)c2[nH]cnc2n(C)c1=O`, the call in experiment [1], in [2], in experiment [3], in experiment [4], in experiment [5] and in experiment [6] was inactive. The outcome in experiment [7], in experiment [8], in [9] and in experiment [10] was inactive.
In the case of `NNC(=O)c1ccncc1`, the compound was classed as inactive in [1], in experiment [2], in experiment [3], in [4], in [5] and in experiment [6]. Moreover, the result in experiment [7], in experiment [8], in [9] and in experiment [10] was inactive.
`O=C(O)CO`: the compound was classed as inactive in experiment [1], in [2], in [3], in [4] and in experiment [5].
Regarding `CCCCCCCCCCCCCCO`, the AC50 in [1] was 179 µM (active); in experiment [2] it was 166 µM (active); in experiment [7], 36.6 µM (active); in [8] it was 34.4 µM (active); in experiment [9], 32.8 µM (active); in [10] it was 38.4 µM (active). Also, the result in experiment [3], in [4], in experiment [5] and in experiment [6] was inactive.
For the compound `OCc1c[nH]c2ccccc12`, the compound was classed as inactive in experiment [1], in experiment [2], in [3], in experiment [5], in experiment [6] and in experiment [9]. Also, the AC50 is 25.5 µM (active) in [3]; 26.6 µM (active) [middle of 5 runs] in experiment [4]; 26.8 µM (active) in experiment [6]; 0.133 µM (active) in experiment [7]; 20 µM (active) in experiment [8]; 6.67 µM (active) in [10].
For the compound `CCCCC(CC)C(=O)OCCOCCOCCOC(=O)C(CC)CCCC` (configuration not stated), the call in experiment [1], in experiment [2], in experiment [3], in experiment [4], in [5] and in experiment [6] was inactive. Also, the outcome in experiment [7], in experiment [8], in experiment [9] and in [10] was inactive.
Regarding `OC(O)(C(F)C(O)(O)C(F)(F)F)C(F)(F)F`, the concentration at half-maximal activity (AC50) in [1] is 52.4 µM (active) and 51.5 µM (active); in [3], 16.6 µM (active) and 7.74 µM (active); in [4], 39.4 µM (active); in [6], 28.4 µM (active) and 21.2 µM (active); in experiment [7], 13.6 µM (active); in [8], 15.2 µM (active). The AC50 in [10] is 53.3 µM (active) and 53.6 µM (active). Moreover, the result in experiment [2], in [4], in [5], in experiment [7], in [8] and in experiment [9] was inactive.
On to `CCn1nc(C)c2c1C(=O)NCC(c1ccc(O)cc1)=N2`, for which the compound was called inactive in [1], in experiment [2], in [3], in experiment [4], in experiment [5] and in experiment [7]. In addition, the outcome in experiment [8], in [9] and in [10] was inactive. In addition, the AC50 in [6] was 2.9 µM (active).
With `OCCOCCOCCO`, the outcome in [1], in experiment [2], in experiment [3], in experiment [4], in experiment [5] and in experiment [6] was inactive. Also, the outcome in [7], in experiment [8], in experiment [9] and in experiment [10] was inactive.
For the compound `CCCCCCCCCC`, the outcome in [1], in experiment [2], in experiment [3], in [4], in experiment [5] and in [6] was inactive. The outcome in experiment [7], in [8], in [9] and in experiment [10] was inactive.
As to `CCCCOC(=O)c1ccccc1`, the result in [1], in [2], in experiment [3], in experiment [4], in [5] and in experiment [6] was inactive. For the same compound, the result in experiment [7], in experiment [8], in experiment [9] and in [10] was inactive.
On to `NCC(F)(F)C(F)(F)C(F)(F)C(F)(F)F`, for which the call in experiment [1], in experiment [2], in experiment [3], in [4], in experiment [5] and in experiment [6] was inactive. Besides, the outcome in [7], in experiment [8], in experiment [9] and in experiment [10] was inactive.
